“And” between values parts separate entries of the source, which are not always exact repeats. Equal values may be shown once. This is part of a sample that, as a whole, favours compounds with a hit. Of some 83,000 tested, about 20% had one in any assay.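 Each cell line was grown in a 96-well plate and treated with one concentration of compound for 48 hours. Values below 10 were considered active.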 Values without a mark were called inactive. The source made the active and inactive calls.
Test system: MDA-MB-468 breast
Experiment: NCI-60 one-dose screen, 48 h (100 = growth as untreated, 0 = no growth, -100 = all killed)
Conditions: 10 µM unless noted

SMILES	growth
CCCCN(CCCC)CCC(=O)c1ccc(OC)c2ccccc12	-18.7% (active)
CC1CCC2(C(=O)O)CCC3(C)C(=CCC4C5(C)CCC(O)C(C)(C)C5CCC43C)C2C1C (centres undefined)	24.5%
CN(Cc1ccc(C(F)(F)F)cc1)CC(O)C(=O)Nc1ccc(Cl)cc1 (centres undefined)	-30.5% (active)
c1ccc2c(N3CCCCC3)ncnc2c1	75.9%
CN1CCN(Cc2ccc(NC(=O)c3cccc(C#Cc4cnc(N)c5ncccc45)c3F)cc2C(F)(F)F)CC1	70.6%
O=C(Nc1nc2ccc(C(=O)N3CCN(/C=C/c4ccccc4)CC3)cc2s1)c1ccc(NCCc2ccccc2)c([N+](=O)[O-])c1	22.6%
COc1ccc(-c2ccnc3c(C#N)c(Nc4ccccc4)nn23)cc1OC	79.4%
O=C1/C(=N/O)CCc2ccccc21	109%
Clc1ccc2[nH]cc(-c3cncn3CCc3ccccc3)c2c1	7.96% (active)
COc1cc(-c2nc(-c3ccccc3)[nH]c2-c2ccnc(NCCCNS(=O)(=O)c3ccc(C)cc3)n2)ccc1F	79.4%
CC(=O)C1CCC2C3CC=C4CC(SC(=N)N)CCC4(C)C3CCC12C (centres undefined)	-36.8% (active)
CCOC(=O)C1OC1(c1ccccc1)c1ccccc1 (centres undefined)	104%
Cc1ccc(N=C2CSc3nnc(-c4csc5c4CCCC5)n3N2)cc1	17%
NS(=O)(=O)OCC1OC(n2cnc3cncnc32)C(O)C1O (centres undefined)	5.51% [0.1 µM] (active) and -18.9% [0.1 µM] (active)
Cc1ccc(S(=O)(=O)Nc2sccc2-c2nc(-c3ccccc3)no2)cc1	97.7%
O=C1CCC/C=C\C[C@H]2C=CC(=O)/C2=C/C[C@H](CCc2cccc(C(F)(F)F)c2)O1	-38.3% (active)
COc1ccc(-c2nc3cc(Cl)c(Cl)cc3n2CC(=O)N=Nc2c(O)[nH]c3ccc(Cl)cc23)cc1	-40.1% (active)
O=c1oc2ccccc2cc1-c1nn(-c2ccccc2)cc1-c1nn[nH]n1	104%
CC1(O)COCCCCOc2c(CN)cccc2NC(=O)c2nc(cnc2N)-c2ccc(cc2)S(=O)(=O)C(C)(C)C1 (centres undefined)	-35.1% (active)
COc1ccc(OC)c(/C=C/[C@H]2O[C@@H](C)[C@H](O)[C@@H]2O)c1	114%
O=C1C(Cl)=C(Cl)C(Cl)(Cl)C(Cl)C1(Cl)Cl (centres undefined)	115%
CCCC(=O)Oc1ccc(/C(=C(/CC)Cc2ccccc2)c2ccc(OCCN3CCCC3)cc2)cc1	42.8%
COc1ccc(C(=O)COC(=O)[C@H](C[Se][Se]C[C@H](NC(=O)c2ccc(Br)cc2F)C(=O)OCC(=O)c2ccc(OC)cc2)NC(=O)c2ccc(Br)cc2F)cc1	-51.3% (active)
Cc1ccc(C=C2C(Cl)=C(Cl)C(Cl)=C2Cl)cc1	-59.4% (active)
[2H]C1([2H])NC([2H])([2H])C([2H])([2H])N(c2ccc(Nc3ncc4cc(C(=O)N(C)C)n(C5CCCC5)c4n3)nc2)C1([2H])[2H]	99.5%
N#Cc1c(-c2ccccc2)nc(SCC(O)CN2CCOCC2)nc1N1CCOCC1 (centres undefined)	76.7%
CCCCn1cnc(-c2cc(-c3ccccc3)cc(C(F)(F)F)c2)n1	99%

SMILES	growth
O=c1cc(CNc2cc(F)cc(F)c2)c2ccc(I)cc2[nH]1	19%
CCCn1c(=S)sc2c(NNC(C)=O)nc(C)nc21	93.1%
FC(F)(F)c1nn[nH]n1	99%
Cc1[nH]c(/C=C2\C(=O)Nc3ccc(F)cc32)c(C)c1C(=O)NC[C@H](O)CN1CCOCC1	114%
COc1ccc(-c2cnc3ccccc3n2)cc1	99.7%
Fc1ccc(Nc2nc(Nc3ccc(-c4nc5ccccc5[nH]4)cc3)nc(N3CCCC3)n2)cc1	83.6%
CN1CCN(C(=O)OCc2nc3c(N4CCOCC4)nc(-c4ccccc4)nc3n2C)CC1	-59% (active)
COc1cc2nc3cc([N+](=O)[O-])ccc3c(Cl)c2cc1OC	10.7%
Oc1c(Cl)cc(Cl)cc1C(c1cc(Cl)cc(Cl)c1O)C(Cl)(Cl)Cl	-30.5% (active)
CN1CCN(C(=O)c2ccc(NC(=O)c3cc4c(nn3)NCCN4Cc3cc(Cl)ccc3Cl)cc2)CC1	60.9%
CCOC(=O)N1CCN(CCCCl)CC1	97.4%
COc1cc(-c2n/c(=C\c3c(O)[nH]c4ccccc34)cc3c2=Nc2ccccc2-3)cc(OC)c1OC	5.24% (active)
COc1ccc(CCn2cncc2-c2c[nH]c3ccccc23)cc1	94.5%
COc1cc(-c2nc3ccccc3o2)cc(CN2CCCCC2)c1O	67.1%
Cn1cc(-c2csc(-c3cn(CCCN4CCCCC4)c4ccccc34)n2)c2cccnc21	99.8%
COc1ccc(N2CCC(=S)NC2=S)cc1	97.7%
ClC1(Cl)C2CCCCCCC21 (centres undefined)	118%
COc1ccc(-c2cnnn2-c2nonc2-n2cccc2)cc1OC	40.1%
NC(=O)c1cccc(-c2cc(C(N)=O)ccc2Cl)c1	53.4%
O=C(CSc1nc2ccccc2c(=O)n1-c1ccc(Cl)cc1)N/N=C/c1ccc(Oc2ccc(Cl)cc2)cc1	-18.6% (active)
COc1ccccc1/C=N/NC1=NC2C(N1)N(C)C(=O)N2C (centres undefined)	106%
NC(=O)c1cc(Cl)ccc1NC(=O)COc1ccccc1	21%
CN(C)c1nc(-c2cccs2)n2nc(-c3ccco3)cc2n1	7.52% (active)
CNC(=O)c1[nH]cc(-c2ccccc2)c1-c1cc(OC)c2c(c1OC)OCO2	100%
COc1cc(C(=O)c2cnc(-c3c[nH]c4cccc(C)c34)[nH]2)cc(OC)c1OC	2% (active)
CCCCN1CCN(c2ccc3nc(-c4ccc5nc(-c6cc(OC)c(OC)c(OC)c6)[nH]c5c4)[nH]c3c2)CC1	45.7%
CC1=CC(=NC(=O)CBr)C=C/C1=N\S(=O)(=O)c1ccccc1	66%

SMILES	growth
C(=C\c1nc2ccccc2[nH]1)/c1nc2ccccc2[nH]1	106%
C=C[C@H]1CCC/C=C/[C@@H]2C[C@H](O)C[C@H]2[C@H](O)/C=C/C(=O)O1	-42.7% (active)
O=C(NC1CC1)c1cc2n(n1)CC(c1ccccc1)N2 (centres undefined)	98.5%
O=c1[nH]c(=S)[nH]c2nc[nH]c12	100%
CC(=O)O[C@@H]1[C@@H](OC(C)=O)[C@H](OC(C)=O)CO[C@H]1Nc1cccc2ccccc12	104%
Cc1nn2c(-c3nc4ccc(Cl)cc4[nH]3)c(-c3ccc(F)cc3)nc2s1	102%
O=C(NCCNc1cc(-c2cn(-c3ccccc3)nc2-c2cccc(O)c2)ccn1)Nc1ccccc1	64.9%
CCN(CC)c1ccc2nc3ccc(N=Nc4ccc(N(C)C)cc4)cc3[n+](-c3ccccc3)c2c1	-65.6% (active)
NCCCN	107%
CN(C)c1ccc(C2C(C#N)=C(/N=C/c3ccccc3)Oc3c2ccc2ccccc32)cc1 (centres undefined)	86.3%
C=C1C(=O)O[C@H]2[C@H]1CC/C(COC(=O)/C=C\C(=O)NCc1ccc(Cn3c(=O)sn(-c4ccc(Cl)cc4)c3=O)cc1)=C\CC[C@@]1(C)O[C@@H]21	-83.5% (active)
COc1cc(C(=O)N2N=C(c3ccc(S(C)(=O)=O)cc3)CC2c2ccco2)cc(OC)c1OC (centres undefined)	36.7%
COc1ccc(-c2nc(-c3ccccc3)c(-c3ccccc3)[nH]2)cc1OC1CCCCC1	73.1%
O=C(O)c1ccccc1C(=O)Nc1ccc(Cl)cc1	120%
CC(C)C(C)(C)c1ccc(O)cc1	91.1%
O=C1c2ccccc2C(=O)c2c1c(C(=O)NCc1ccccc1)c1ccccn21	101%
Cc1cc(C)c(N)c(Br)c1	104% and 107%
Clc1ccc2c(c1)NC1(CCSc3ccccc31)n1nccc1-2 (centres undefined)	106%
Cn1c(NCCc2ccc(O)c(O)c2)nc2c1c(=O)n(Cc1ccc(Br)cc1)c(=O)n2C	43.3%
CCN1C(=O)N(CC)C2Nn3c(s/c(=C\c4ccc([N+](=O)[O-])cc4)c3=O)=NC21 (centres undefined)	7.37% (active)
Cc1ccc2c(n1)C(=O)C(Cl)=C(Nc1ccc(C(=O)OC(C)(C)C)cc1)C2=O	-50.3% [9.25 µM] (active)
O=C(N/N=C/c1ccccc1O)C(O)(c1ccccc1)c1ccccc1	38.2%
COC(=O)/C=C/c1c(C2(C)NC(=O)c3ccccc3N2)c(=O)oc2ccc(Cl)cc12 (centres undefined)	88.7%
NN1C(=O)CSC1=S	119%
O=C(NCc1ccccc1)C(Cl)Cl	85.2%
